Source: PubChem BioAssay AID743025 (Vanderbilt Specialized Chemistry Center, 2013)
Calls of active or inactive are those of the source.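 How the source made its calls: active means IC50 below 10 µM at human M5 in a calcium flux test, acting as a negative modulator; inactive means the rest.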

These molecules were tested against Muscarinic acetylcholine receptor M5 (Homo sapiens) (UniProt P08912) (assay: inhibition of ACh-evoked M5 calcium signal – cell-based, single concentration, human M5 (AID 743025)). Settings: CHO-K1 hM5, ACh EC80 calcium flux, Fluo-4; at 10 µM; hits give low values.
Sequence of Muscarinic acetylcholine receptor M5 (Homo sapiens) (P08912 whole entry, looked up): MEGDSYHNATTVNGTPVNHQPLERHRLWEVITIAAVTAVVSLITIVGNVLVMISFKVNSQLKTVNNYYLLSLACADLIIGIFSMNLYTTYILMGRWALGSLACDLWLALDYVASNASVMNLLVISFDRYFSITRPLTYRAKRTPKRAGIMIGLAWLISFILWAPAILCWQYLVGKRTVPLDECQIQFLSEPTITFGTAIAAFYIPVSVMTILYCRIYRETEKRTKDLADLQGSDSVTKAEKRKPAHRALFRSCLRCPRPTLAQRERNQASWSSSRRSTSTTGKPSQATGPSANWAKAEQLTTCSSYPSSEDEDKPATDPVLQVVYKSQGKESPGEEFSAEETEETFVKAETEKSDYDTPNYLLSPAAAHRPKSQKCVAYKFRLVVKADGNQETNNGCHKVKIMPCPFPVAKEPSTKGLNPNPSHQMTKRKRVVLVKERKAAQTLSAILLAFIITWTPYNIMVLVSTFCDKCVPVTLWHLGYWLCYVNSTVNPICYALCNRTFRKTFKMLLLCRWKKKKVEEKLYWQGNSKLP

Row | SMILES | activity remaining
1 | O=C(c1ccc(Cl)cc1)N1CCN2C(=O)c3ccccc3C12c1ccccc1 (configuration not stated) | 89.9% (inactive)
2 | Cc1cccc(C(=O)N2CCCN3C(=O)c4ccccc4C23c2ccc(Cl)cc2)c1 (configuration not stated) | 72.9% (inactive)
3 | Cc1ccc(C23c4ccccc4C(=O)N2CCN3C(=O)c2ccc(F)cc2)cc1 (configuration not stated) | 14.1% (active)
4 | COc1ccccc1NC(=O)N1CCN2C(=O)c3ccccc3C12c1ccccc1 (configuration not stated) | 86.6% (inactive)
5 | O=C(c1ccccc1)N1CCN2C(=O)c3ccccc3C12c1ccc(F)cc1 (configuration not stated) | 67.6% (active)
6 | O=C1c2ccccc2C2(c3ccccc3)N1CCN2C(=O)C(Cl)(Cl)Cl (configuration not stated) | 55.1% (active)
7 | O=C(c1ccccc1C(F)(F)F)N1CCN2C(=O)c3ccccc3C12c1ccccc1 (configuration not stated) | 82.4% (inactive)
8 | CC(C)(C)NC(=O)N1CCN2C(=O)c3ccccc3C12c1ccccc1 (configuration not stated) | 83.8% (inactive)
9 | Cc1ccc(C23c4ccccc4C(=O)N2CCN3C(=O)c2ccc(OC(F)(F)F)cc2)cc1 (configuration not stated) | 6.55% (active)
10 | O=C(c1ccc(SC(F)(F)F)cc1)N1CCN2C(=O)c3ccccc3C12c1ccc(F)cc1 (configuration not stated) | -0.72% (active)
11 | O=C(c1cc(Cl)cc(Cl)c1)N1CCCN2C(=O)c3ccccc3C12c1ccccc1 (configuration not stated) | 51.9% (active)
12 | O=C(c1cc(F)cc(F)c1)N1CCN2C(=O)c3ccccc3C12c1ccc(Cl)cc1 (configuration not stated) | 3.53% (active)
13 | O=C(c1ccc(OC(F)(F)F)cc1)N1CCCN2C(=O)c3ccccc3C12c1ccc(Cl)cc1 (configuration not stated) | 76.4% (inactive)
14 | O=C(c1ccco1)N1CCN2C(=O)c3ccccc3C12c1ccccc1 (configuration not stated) | 81.3% (inactive)
15 | Cc1cccc(C(=O)N2CCN3C(=O)c4ccccc4C23c2ccccc2)c1 (configuration not stated) | 52.7% (active)
16 | Cc1ccccc1C(=O)N(C)C(c1ccccc1)c1ccccc1 | 81.6% (inactive)
17 | O=C(c1ccc(F)c(F)c1)N1CCN2C(=O)c3ccccc3C12c1ccccc1 (configuration not stated) | 0.88% (active)
18 | CCCN1C(=O)c2ccccc2C1c1ccccc1 (configuration not stated) | 86.1% (inactive)
19 | Cc1ccc(C23c4ccccc4C(=O)N2CCN3C(=O)c2ccc(F)c(F)c2)cc1 (configuration not stated) | 0.51% (active)

Row | SMILES | activity remaining
20 | O=C1c2ccccc2C2(c3ccc(Cl)cc3)NCCCN12 (configuration not stated) | 70.4% (inactive)
21 | O=C(c1cc(F)ccc1F)N1CCN2C(=O)c3ccccc3C12c1ccccc1 (configuration not stated) | 76% (inactive)
22 | O=C(c1ccc(C(F)(F)F)cc1)N1CCN2C(=O)c3ccccc3C12c1ccc(Cl)cc1 (configuration not stated) | 2.04% (active)
23 | O=C(c1ccccn1)N1CCN2C(=O)c3ccccc3C12c1ccccc1 (configuration not stated) | 100% (inactive)
24 | O=C(c1ccc(Br)cc1)c1ccccc1C(=O)N1CCCN(C(=O)c2ccccc2)CC1 | 78.1% (inactive)
25 | O=C(c1ccc(SC(F)(F)F)cc1)N1CCN2C(=O)c3ccccc3C12c1ccccc1 (configuration not stated) | 1.05% (active)
26 | Cc1ccc(C(=O)N2CCN3C(=O)c4ccccc4C23c2ccc(C)cc2)cc1 (configuration not stated) | 49.1% (active)
27 | O=C(c1ccc(F)c(F)c1)N1CCc2ccccc2C1c1ccc(Cl)cc1 (configuration not stated) | 67.4% (inactive)
28 | O=C1c2ccccc2C2(c3ccccc3)N1CCN2S(=O)(=O)c1cccc(C(F)(F)F)c1 (configuration not stated) | 80% (inactive)
29 | CSc1ccc(C(=O)N2CCN3C(=O)c4ccccc4C23c2ccccc2)cc1 (configuration not stated) | 58% (inactive)
30 | O=C1c2ccccc2C2(c3ccccc3)NCCN12 (configuration not stated) | 89.3% (inactive)
31 | Cc1cccc(C(=O)N2CCN3C(=O)c4ncccc4C23c2ccccc2)c1 (configuration not stated) | 68.9% (inactive)
32 | O=C(c1ccc(F)c(F)c1)N1CCN2C(=O)c3ncccc3C12c1ccccc1 (configuration not stated) | 66.4% (inactive)
33 | Cc1ccc(C(=O)N2CCN3C(=O)c4ccccc4C23c2ccccc2)cc1 (configuration not stated) | 70.2% (inactive)
34 | C=CCN1C[C@H](C)N2C(=O)c3ccccc3[C@@]12c1ccc(Cl)cc1 | 64.3% (inactive)
35 | O=C(c1ccc(Cl)c(Cl)c1)N1CCN2C(=O)c3ccccc3C12c1ccccc1 (configuration not stated) | 30.5% (active)
36 | O=C(c1cc(F)cc(F)c1)N1CCN2C(=O)c3ccccc3C12c1ccc(F)cc1 (configuration not stated) | 69.3% (inactive)
37 | Cc1ccc(C(=O)N2CCN3C(=O)c4ccccc4C23c2ccc(Cl)cc2)cc1 (configuration not stated) | 17.9% (active)
